{
  "source": "paper PMC4336329",
  "about": "(PLoS ONE, 2015)",
  "note": "The whole screen tested about 310,000 compounds, of which about 14,000 (4.5%) showed an effect of 50% or more. The effect is printed as a negative number. What follows is part of a selection rich in strong results, with near analogues and random picks from the rest.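 Further: peak tail current of the secondary pulse compared with the same well before compound.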",
  "data": [
    {"biological_target": "human ether-à-go-go-related gene (hERG) potassium channel (human, UniProt Q12809)", "sequence (Q12809 whole entry, looked up)": "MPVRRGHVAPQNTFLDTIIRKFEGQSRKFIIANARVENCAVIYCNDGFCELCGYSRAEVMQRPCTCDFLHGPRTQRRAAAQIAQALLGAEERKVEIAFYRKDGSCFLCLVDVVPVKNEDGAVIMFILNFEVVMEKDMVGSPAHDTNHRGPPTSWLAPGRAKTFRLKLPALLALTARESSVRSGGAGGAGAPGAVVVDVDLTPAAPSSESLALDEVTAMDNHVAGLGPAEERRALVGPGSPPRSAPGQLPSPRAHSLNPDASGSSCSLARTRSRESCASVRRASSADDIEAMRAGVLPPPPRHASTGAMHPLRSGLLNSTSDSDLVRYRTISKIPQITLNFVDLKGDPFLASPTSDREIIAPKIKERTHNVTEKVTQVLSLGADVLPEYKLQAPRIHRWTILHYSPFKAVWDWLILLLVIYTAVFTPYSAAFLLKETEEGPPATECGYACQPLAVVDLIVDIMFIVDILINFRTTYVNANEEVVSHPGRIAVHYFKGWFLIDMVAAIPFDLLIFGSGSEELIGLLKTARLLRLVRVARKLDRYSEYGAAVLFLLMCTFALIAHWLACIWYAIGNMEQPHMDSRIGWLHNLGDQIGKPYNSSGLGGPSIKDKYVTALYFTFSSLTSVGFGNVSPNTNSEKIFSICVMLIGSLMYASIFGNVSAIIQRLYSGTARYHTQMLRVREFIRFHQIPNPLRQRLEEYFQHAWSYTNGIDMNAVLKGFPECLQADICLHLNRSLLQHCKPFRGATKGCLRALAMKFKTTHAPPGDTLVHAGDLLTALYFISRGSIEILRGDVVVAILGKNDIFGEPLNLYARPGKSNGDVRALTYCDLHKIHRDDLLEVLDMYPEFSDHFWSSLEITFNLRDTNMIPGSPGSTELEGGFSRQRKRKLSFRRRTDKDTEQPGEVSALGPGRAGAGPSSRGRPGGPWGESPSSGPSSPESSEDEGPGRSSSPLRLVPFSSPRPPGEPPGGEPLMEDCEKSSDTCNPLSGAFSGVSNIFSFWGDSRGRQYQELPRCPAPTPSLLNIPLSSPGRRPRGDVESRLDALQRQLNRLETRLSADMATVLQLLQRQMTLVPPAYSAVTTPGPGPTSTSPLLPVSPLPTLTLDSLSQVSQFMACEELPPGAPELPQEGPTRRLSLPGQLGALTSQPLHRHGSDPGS", "assay": "primary screen, population patch clamp on CHO cells stably expressing hERG; higher = less effect of the substance", "units": {"hERG current change (%, negative = inhibition) at 10uM": "%"}, "values": [
      {"molecule": "CCN(CC)S(=O)(=O)c1cc(NC(=O)c2cc([N+](=O)[O-])ccc2N2CCOCC2)ccc1C", "hERG current change (%, negative = inhibition) at 10uM": -20.5},
      {"molecule": "COc1ccc(C(CNC(=O)c2ccc(-c3ccccc3Cl)o2)N2CCOCC2)cc1", "note": "(stereo not drawn)", "hERG current change (%, negative = inhibition) at 10uM": -23.7},
      {"molecule": "CCCCN(CC)CCNC(=O)c1cn(C)c(=O)c2c1c1ccccc1n2C", "hERG current change (%, negative = inhibition) at 10uM": -24.6},
      {"molecule": "CC(C)[C@H](NC(=O)[C@H]1N2C(=O)c3ccccc3C2SC1(C)C)C(=O)NCc1ccco1", "note": "(stereo partly drawn)", "hERG current change (%, negative = inhibition) at 10uM": 2.21},
      {"molecule": "Cc1cccc(C(=O)OCC(=O)c2c(N)n(CC(C)C)c(=O)n(C)c2=O)c1O", "hERG current change (%, negative = inhibition) at 10uM": -15.2},
      {"molecule": "O=C(CCS(=O)(=O)c1ccccc1)Nc1nc2c(s1)CCCC2", "hERG current change (%, negative = inhibition) at 10uM": 0.42},
      {"molecule": "O=C1CC[C@@H](CN(Cc2ccccc2)Cc2cn[nH]c2-c2cc3ccccc3o2)N1", "hERG current change (%, negative = inhibition) at 10uM": -6.77},
      {"molecule": "CCC(C)(C)NC(=O)Cc1ccccc1OC", "hERG current change (%, negative = inhibition) at 10uM": 23},
      {"molecule": "CCCC1=[N+](CC(C)=O)CCn2c(C)ccc21.[Br-]", "hERG current change (%, negative = inhibition) at 10uM": 20.1},
      {"molecule": "Cc1nn(C(C)C)c(C)c1CN1CCN(Cc2ccsc2)C(CCO)C1", "note": "(stereo not drawn)", "hERG current change (%, negative = inhibition) at 10uM": 0.518},
      {"molecule": "COc1ccccc1COCC(O)CNCCc1ccc(C(F)(F)F)cc1.O=C(O)C(=O)O", "note": "(stereo not drawn)", "hERG current change (%, negative = inhibition) at 10uM": -56.5},
      {"molecule": "CSc1ccccc1NS(=O)(=O)c1cccc2nonc12", "hERG current change (%, negative = inhibition) at 10uM": 1.51},
      {"molecule": "CCCCn1c(SCC(=O)Nc2ccc3c(c2)CCC3)nc2ccccc2c1=O", "hERG current change (%, negative = inhibition) at 10uM": -33.6},
      {"molecule": "CCOc1ccccc1N1CCN(Cc2ccc(OC)c(OC)c2)CC1", "hERG current change (%, negative = inhibition) at 10uM": -69.2},
      {"molecule": "CCc1nnc(NC(=O)c2sc3nc4c(cc3c2N)CCCCCC4)s1", "hERG current change (%, negative = inhibition) at 10uM": 4.75},
      {"molecule": "C(#Cc1ccccc1)C[N+]1(CC#Cc2ccccc2)CCCCC1.[Br-]", "hERG current change (%, negative = inhibition) at 10uM": -55.8},
      {"molecule": "Cc1cc(=O)oc2cc(OCC(=O)NCc3ccco3)ccc12", "hERG current change (%, negative = inhibition) at 10uM": -6.81},
      {"molecule": "N#C/C(=C/c1ccc(Sc2nc3ccccc3[nH]2)o1)c1cccc(Br)c1", "hERG current change (%, negative = inhibition) at 10uM": 21.3},
      {"molecule": "c1ccc2[nH]c(CN3CCCCC3)nc2c1", "hERG current change (%, negative = inhibition) at 10uM": 1.41},
      {"molecule": "COc1cccc(N2CCN(S(=O)(=O)c3cc4c(cc3Cl)NC(=O)CO4)CC2)c1", "hERG current change (%, negative = inhibition) at 10uM": 12},
      {"molecule": "Cc1ccc(NC(=O)Cn2cnc3cc([N+](=O)[O-])ccc3c2=O)cc1", "hERG current change (%, negative = inhibition) at 10uM": 0.77},
      {"molecule": "CC(C)(C)c1ccc(OCCNC(=S)NC(=O)c2cccnc2)cc1", "hERG current change (%, negative = inhibition) at 10uM": -16.3},
      {"molecule": "COc1ccc(-c2nc(C#N)c(NCC3CCCO3)o2)cc1OC", "note": "(stereo not drawn)", "hERG current change (%, negative = inhibition) at 10uM": 6.28},
      {"molecule": "O=C(Cc1cccs1)N1CCC(c2nc3c(nnn3Cc3ccc(F)cc3)c(=O)[nH]2)CC1", "hERG current change (%, negative = inhibition) at 10uM": -38.9},
      {"molecule": "Oc1ccccc1CNc1nccs1", "hERG current change (%, negative = inhibition) at 10uM": 21.3},
      {"molecule": "O=C(NCCNc1ccc([N+](=O)[O-])cc1)c1ccccc1Br", "hERG current change (%, negative = inhibition) at 10uM": -43.3},
      {"molecule": "CCCCCN(C(=O)CCC(=O)OCC(=O)N(C)Cc1ccc(C)cc1)c1c(N)n(CCCC)c(=O)[nH]c1=O", "hERG current change (%, negative = inhibition) at 10uM": 1.93},
      {"molecule": "Cc1cc(NC(=O)c2cccc(S(=O)(=O)N3CCCCCC3)c2)n(-c2ccccn2)n1", "hERG current change (%, negative = inhibition) at 10uM": 13.4},
      {"molecule": "C#CCN(C(=O)c1ccc(OC)c(OC2CCN(C(C)C)CC2)c1)C1CCCCC1", "hERG current change (%, negative = inhibition) at 10uM": -46.4},
      {"molecule": "O=C(CCN1CCN(c2ccccn2)CC1)Nc1ccc(F)cc1", "hERG current change (%, negative = inhibition) at 10uM": -42.5},
      {"molecule": "Cc1ccc(OCCCCn2c(CO)nc3ccccc32)cc1", "hERG current change (%, negative = inhibition) at 10uM": -14.6},
      {"molecule": "CCOC(=O)c1ccc(NC(=S)NCCCN2CCN(C3CCCCC3)CC2)cc1", "hERG current change (%, negative = inhibition) at 10uM": -53.7},
      {"molecule": "CC1(C)CC(=O)C2=C(C1)N(CCN1CCOCC1)C1=C(C(=O)CC(C)(C)C1)C2c1ccc(Cl)cc1", "hERG current change (%, negative = inhibition) at 10uM": -34.1},
      {"molecule": "Cc1c(C(=O)N2CCC3(CC2)OCCO3)sc2ncnc(N3CCN(c4ccccn4)CC3)c12", "hERG current change (%, negative = inhibition) at 10uM": -44.2},
      {"molecule": "O=C(NCCSCc1ccc(Cl)cc1)c1cccs1", "hERG current change (%, negative = inhibition) at 10uM": -63.7},
      {"molecule": "O=C1OCCC1Sc1nc2cc(Cl)ccc2n1Cc1ccccc1", "note": "(stereo not drawn)", "hERG current change (%, negative = inhibition) at 10uM": -63.9},
      {"molecule": "Cc1cc(=O)oc2cc(OCCCC[n+]3ccccc3)ccc12.[Br-]", "hERG current change (%, negative = inhibition) at 10uM": 4.72},
      {"molecule": "COc1cccc(CC2(CO)CCCN(Cc3cn[nH]c3-c3ccc(F)cc3)C2)c1", "note": "(stereo not drawn)", "hERG current change (%, negative = inhibition) at 10uM": 6.58},
      {"molecule": "COc1ccc(C2C(C(=O)c3ccco3)=C(O)C(=O)N2CC2CCCO2)cc1OC", "note": "(stereo not drawn)", "hERG current change (%, negative = inhibition) at 10uM": 24.1},
      {"molecule": "Cc1cccc(CNc2ncc(-c3cccc([N+](=O)[O-])c3)n2C)c1.O=C(O)C(=O)O", "hERG current change (%, negative = inhibition) at 10uM": -71.1},
      {"molecule": "CCOC(=O)C1(Cc2ccc(Cl)cc2)CCN(Cc2cnc(N)nc2)CC1", "hERG current change (%, negative = inhibition) at 10uM": -74.7},
      {"molecule": "COc1ccc(C(=O)c2coc3ccc(OC(C)=O)cc23)cc1", "hERG current change (%, negative = inhibition) at 10uM": 24.9},
      {"molecule": "Cc1c(OCC(=O)N2CCC(C(N)=O)CC2)ccc2c3c(c(=O)oc12)CCC3", "hERG current change (%, negative = inhibition) at 10uM": 7.25},
      {"molecule": "CCc1ccc2nc(N3CCC(C(=O)N4CCC5(CC4)OCCO5)CC3)sc2c1", "hERG current change (%, negative = inhibition) at 10uM": -42.5},
      {"molecule": "COCC(C)n1c(SCC(=O)Nc2oc(C)c3c(C)n[nH]c(=O)c23)nc2ccccc2c1=O", "note": "(stereo not drawn)", "hERG current change (%, negative = inhibition) at 10uM": 6.9},
      {"molecule": "CCC(=O)N1CCC2(CC1)Oc1ccc(Cl)cc1C(=O)C21CC(c2cccnc2)=NO1", "note": "(stereo not drawn)", "hERG current change (%, negative = inhibition) at 10uM": -15.1},
      {"molecule": "CN1CCN(c2nc(-c3ccco3)cc(C(F)(F)F)n2)CC1", "hERG current change (%, negative = inhibition) at 10uM": -62.8},
      {"molecule": "Cc1ccc(CS(=O)Cc2ccc(C(=O)NC3CCC(C)CC3)o2)cc1", "note": "(stereo not drawn)", "hERG current change (%, negative = inhibition) at 10uM": -51},
      {"molecule": "COc1ccccc1C(=O)OCC(=O)Nc1ccc(OC(F)F)cc1", "hERG current change (%, negative = inhibition) at 10uM": -32.2},
      {"molecule": "Cc1c(Cl)cccc1NC(=O)NN1CCN(C)CC1", "hERG current change (%, negative = inhibition) at 10uM": -0.937},
      {"molecule": "O=C(NC1CCN(Cc2ccccc2)CC1)c1ccccc1", "hERG current change (%, negative = inhibition) at 10uM": -33.3},
      {"molecule": "Cl.O=C(CN1CCN(C2CCCCC2)CC1)Nc1ccccc1-c1ccccc1", "hERG current change (%, negative = inhibition) at 10uM": -70.1},
      {"molecule": "COc1ccc(C(=O)NC2CCN(C(=S)NCc3ccco3)CC2)cc1", "hERG current change (%, negative = inhibition) at 10uM": -29.6},
      {"molecule": "O=C1CCc2cc(S(=O)(=O)N3CCCC3C(=O)NC3CCCCCCC3)ccc2N1", "note": "(stereo not drawn)", "hERG current change (%, negative = inhibition) at 10uM": -50.3},
      {"molecule": "O=C(Nc1ccccc1)NC(Cc1ccc(O)cc1)C(=O)O", "note": "(stereo not drawn)", "hERG current change (%, negative = inhibition) at 10uM": 17.4},
      {"molecule": "Cc1nn(CC(=O)NCCCN2CCCCC2)c(=O)c2cc(-c3ccccc3)nn12", "hERG current change (%, negative = inhibition) at 10uM": -49.4},
      {"molecule": "COC(=O)c1ccc2c(=O)n(CC3CCCO3)c(SCC(=O)Nc3ccccc3OC)nc2c1", "note": "(stereo not drawn)", "hERG current change (%, negative = inhibition) at 10uM": -4.41}
    ]}
  ]
}
